{"source": "PubChem BioAssay (NCI)", "note": "This is part of a sample that, as a whole, favours compounds with a hit. Of some 79,000 tested, about 15% had one in any assay. The source made the active and inactive calls. Cut-off read from the data, not from the text of the source: active = growth inhibition above about 70%; inactive = the rest.", "data": [{"test": "NCI Yeast Anticancer Drug Screen. Data for the mec2-1 strain (AID 157)", "settings": "S. cerevisiae mec2-1 strain, at 50.0 µM (retest, dose inferred, filed as 5.0), active compounds read high", "in_short": "(§1)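 Yeast mec2-1 mutant treated with compound. Readout: growth inhibition vs vehicle controls.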", "values": [{"molecule": "Cc1ccc(O)c(C(c2cc(C)ccc2O)c2ccccc2Cl)c1", "growth inhibition": "99% (active)"}, {"molecule": "O=c1ssc(=Nc2ccc(Cl)cc2)n1-c1ccc(Cl)cc1", "growth inhibition": "99% (active)"}, {"molecule": "CC(=O)OC1CCC2(C)C(CCC3C4=CCC(C5COC(=O)C5)C4(C)CCC32)C1", "note": "(stereo not given)", "growth inhibition": "94% (active)"}, {"molecule": "CCN(CC)CCCC(C)Nc1cc(F)cc2cccnc12", "note": "(stereo not given)", "growth inhibition": "31% (inactive)"}, {"molecule": "CC1CN(CCCN2c3ccccc3Sc3ccc(Cl)cc32)C(C)(C)C1", "note": "(stereo not given)", "growth inhibition": "100% (active)"}, {"molecule": "O=S(=O)(O)c1ccc2c(c1)C1C(C3C2C2(Cl)C(Cl)=C(Cl)C3(Cl)C2(Cl)Cl)C2(Cl)C(Cl)=C(Cl)C1(Cl)C2(Cl)Cl", "note": "(stereo not given)", "growth inhibition": "94% (active)"}, {"molecule": "OC(CN1CCC(c2ccccc2)CC1)c1ccc(Br)cc1", "note": "(stereo not given)", "growth inhibition": "53% (inactive)"}, {"molecule": "CCOC(=O)/C(C#N)=C\\c1cccc2ccccc12", "growth inhibition": "91% (active)"}, {"molecule": "COc1ccc2c(c1)CCC(N1CCCC(O)C1)C2", "note": "(stereo not given)", "growth inhibition": "99% (active)"}, {"molecule": "COc1cccc(N2CCN(CC(O)COc3cc4c(c5c3CCCC5)CCCC4)CC2)c1", "note": "(stereo not given)", "growth inhibition": "98% (active)"}, {"molecule": "CC(=O)Oc1ccc(Cl)cc1Cc1cc(Cl)ccc1OC(C)=O", "growth inhibition": "93% (active)"}, {"molecule": "CC(O)c1c2c(cc3c1CC1(C3)Cc3cc4c(c(C(C)O)c3C1)CCC4)CCC2", "note": "(stereo not given)", "growth inhibition": "97% (active)"}, {"molecule": "O=c1c2ccccc2nc(-c2ccccc2)n1NC(=S)Nc1ccc(Cl)cc1[N+](=O)[O-]", "growth inhibition": "10% (inactive)"}, {"molecule": "O=C(CCCN1CCc2[nH]c3cc(F)ccc3c2C1)c1ccc(F)cc1", "growth inhibition": "98% (active)"}, {"molecule": "OC(C(=Nc1ccccc1)c1ccccc1)c1ccccc1", "note": "(stereo not given)", "growth inhibition": "99% (active)"}, {"molecule": "N#CC1CCCC(Cc2ccccc2)(c2ccccc2)C1=O", "note": "(stereo not given)", "growth inhibition": "95% (active)"}, {"molecule": "CC(OC(=O)Nc1cccc(Cl)c1)c1ccccc1", "note": "(stereo not given)", "growth inhibition": "99% (active)"}, {"molecule": "O=C(O)/C=C/c1c2ccccc2cc2ccccc12", "growth inhibition": "98% (active)"}, {"molecule": "Cc1c[nH]c2c(O)cc3c(c12)[C@H](CCl)CN3C(=O)c1cc2cc(NC(=O)Nc3ccc4[nH]c(C(=O)N5C[C@@H](CCl)c6c5cc(O)c5[nH]cc(C)c65)cc4c3)ccc2[nH]1", "growth inhibition": "63% (inactive)"}, {"molecule": "Cc1ccc(S(=O)(=O)OC(C=O)C(O)C(O)COC(c2ccccc2)(c2ccccc2)c2ccccc2)cc1", "note": "(stereo not given)", "growth inhibition": "98% (active)"}, {"molecule": "COc1cc2c(cc1C(C)C)CCC1C(C)(C#N)CCCC21C", "note": "(stereo not given)", "growth inhibition": "-11% (inactive)"}, {"molecule": "Fc1ccc(NC(=S)SCc2ccc(Cl)c(Cl)c2)c(F)c1", "growth inhibition": "99% (active)"}, {"molecule": "COC(=O)/C=C(\\NC1CC(OC2C[C@](O)(C(C)=O)Cc3c(O)c4c(c(O)c32)C(=O)c2c(OC)cccc2C4=O)OC(C)C1O)C(=O)OC", "note": "(stereo not given in full)", "growth inhibition": "98% (active)"}, {"molecule": "O=C1CSC(=S)N1c1ccc(F)cc1F", "growth inhibition": "82% (active)"}, {"molecule": "CS(=O)(=O)OCCN(CCOS(C)(=O)=O)c1ccc(C=Nc2ccc3ccccc3c2)c(Cl)c1", "growth inhibition": "-3% (inactive)"}, {"molecule": "CN(C)C(=O)Nc1ccc(Cc2ccc(NC(=O)N(C)C)cc2)cc1", "growth inhibition": "-32% (inactive)"}, {"molecule": "O=c1c(Cl)c(Cl)c(=O)c2sc3cc(Cl)ccc3[nH]c1=2", "growth inhibition": "27% (inactive)"}, {"molecule": "O=S(=O)(O)C(O)c1ccc2ccc3cccc4ccc1c2c34", "note": "(stereo not given)", "growth inhibition": "96% (active)"}, {"molecule": "N#Cc1cc([N+](=O)[O-])ccc1NC(=O)/C(=N/N)C(C(=O)c1ccc(Cl)c(Cl)c1)C1OC(=O)c2ccccc21", "note": "(stereo not given)", "growth inhibition": "11% (inactive)"}, {"molecule": "O=C(Nc1ccc(Cl)c(Cl)c1Cl)Oc1c(Cl)c(Cl)c(Cl)c(Cl)c1Cl", "growth inhibition": "100% (active)"}, {"molecule": "O=[N+]([O-])c1cc(Cl)cc2c1nc(NCCO)c1ccccc12", "growth inhibition": "67% (inactive)"}, {"molecule": "CCNc1nc(C(F)(F)F)nc2nc[nH]c12", "growth inhibition": "4% (inactive)"}, {"molecule": "CC1CCN(CCOC(=O)C(c2ccccc2)C2C=CCCC2)C1", "note": "(stereo not given)", "growth inhibition": "37% (inactive)"}, {"molecule": "CCOC(=O)c1c(N)sc2c1CCCCC2", "growth inhibition": "-25% (inactive)"}, {"molecule": "CC(C(O)Cc1ccccc1)N(C)N=Nc1ccc([N+](=O)[O-])cc1", "note": "(stereo not given)", "growth inhibition": "59% (inactive)"}, {"molecule": "O=[N+]([O-])c1ccc(/C=c2\\sc3scc(-c4ccc([N+](=O)[O-])cc4)[n+]3\\c2=C/c2ccc([N+](=O)[O-])cc2)cc1", "growth inhibition": "99% (active)"}, {"molecule": "Oc1cc(C(c2ccccc2)c2ccccc2)c2ccccc2c1O", "growth inhibition": "8% (inactive)"}, {"molecule": "CC1=CC2OC3CC4OC(=O)/C=C/C=C/C(C(C)O)OCC(=O)C(C)CC(=O)OCC2(CC1)C4(C)C31CO1", "note": "(stereo not given)", "growth inhibition": "99% (active)"}, {"molecule": "CC(NNC(=S)N1CCCCCC1)c1cc2ccccc2cn1", "note": "(stereo not given)", "growth inhibition": "97% (active)"}, {"molecule": "CC(C)C1=CC23CCC4C(C)(C(=O)O)CCCC4(C)C2CC1C1C(=O)C=CC(=O)C13", "note": "(stereo not given)", "growth inhibition": "97% (active)"}]}, {"test": "NCI Yeast Anticancer Drug Screen. Data for the mec2-1 strain (AID 157)", "settings": "S. cerevisiae mec2-1 strain, at 50.0 µM, active compounds read high", "in_short": "as §1", "values": [{"molecule": "Cc1ccc(O)c(C(c2cc(C)ccc2O)c2ccccc2Cl)c1", "growth inhibition": "99.5% (active)"}, {"molecule": "O=c1ssc(=Nc2ccc(Cl)cc2)n1-c1ccc(Cl)cc1", "growth inhibition": "99.4% (active)"}, {"molecule": "CC(=O)OC1CCC2(C)C(CCC3C4=CCC(C5COC(=O)C5)C4(C)CCC32)C1", "note": "(stereo not given)", "growth inhibition": "61.5% (inactive)"}, {"molecule": "CCN(CC)CCCC(C)Nc1cc(F)cc2cccnc12", "note": "(stereo not given)", "growth inhibition": "63.2% (inactive)"}, {"molecule": "CC1CN(CCCN2c3ccccc3Sc3ccc(Cl)cc32)C(C)(C)C1", "note": "(stereo not given)", "growth inhibition": "99.8% (active)"}, {"molecule": "O=S(=O)(O)c1ccc2c(c1)C1C(C3C2C2(Cl)C(Cl)=C(Cl)C3(Cl)C2(Cl)Cl)C2(Cl)C(Cl)=C(Cl)C1(Cl)C2(Cl)Cl", "note": "(stereo not given)", "growth inhibition": "89.9% (active)"}, {"molecule": "OC(CN1CCC(c2ccccc2)CC1)c1ccc(Br)cc1", "note": "(stereo not given)", "growth inhibition": "61.2% (inactive)"}, {"molecule": "CCOC(=O)/C(C#N)=C\\c1cccc2ccccc12", "growth inhibition": "92.3% (active)"}, {"molecule": "COc1ccc2c(c1)CCC(N1CCCC(O)C1)C2", "note": "(stereo not given)", "growth inhibition": "56% (inactive)"}, {"molecule": "COc1cccc(N2CCN(CC(O)COc3cc4c(c5c3CCCC5)CCCC4)CC2)c1", "note": "(stereo not given)", "growth inhibition": "48.6% (inactive)"}, {"molecule": "CC(=O)Oc1ccc(Cl)cc1Cc1cc(Cl)ccc1OC(C)=O", "growth inhibition": "90.7% (active)"}, {"molecule": "CC(O)c1c2c(cc3c1CC1(C3)Cc3cc4c(c(C(C)O)c3C1)CCC4)CCC2", "note": "(stereo not given)", "growth inhibition": "81.4% (active)"}, {"molecule": "O=c1c2ccccc2nc(-c2ccccc2)n1NC(=S)Nc1ccc(Cl)cc1[N+](=O)[O-]", "growth inhibition": "-1.6% (inactive)"}, {"molecule": "O=C(CCCN1CCc2[nH]c3cc(F)ccc3c2C1)c1ccc(F)cc1", "growth inhibition": "68% (inactive)"}, {"molecule": "OC(C(=Nc1ccccc1)c1ccccc1)c1ccccc1", "note": "(stereo not given)", "growth inhibition": "98.6% (active)"}, {"molecule": "N#CC1CCCC(Cc2ccccc2)(c2ccccc2)C1=O", "note": "(stereo not given)", "growth inhibition": "98.1% (active)"}, {"molecule": "CC(OC(=O)Nc1cccc(Cl)c1)c1ccccc1", "note": "(stereo not given)", "growth inhibition": "99.5% (active)"}, {"molecule": "O=C(O)/C=C/c1c2ccccc2cc2ccccc12", "growth inhibition": "96.5% (active)"}, {"molecule": "Cc1c[nH]c2c(O)cc3c(c12)[C@H](CCl)CN3C(=O)c1cc2cc(NC(=O)Nc3ccc4[nH]c(C(=O)N5C[C@@H](CCl)c6c5cc(O)c5[nH]cc(C)c65)cc4c3)ccc2[nH]1", "growth inhibition": "33.6% (inactive)"}, {"molecule": "Cc1ccc(S(=O)(=O)OC(C=O)C(O)C(O)COC(c2ccccc2)(c2ccccc2)c2ccccc2)cc1", "note": "(stereo not given)", "growth inhibition": "84.5% (active)"}, {"molecule": "COc1cc2c(cc1C(C)C)CCC1C(C)(C#N)CCCC21C", "note": "(stereo not given)", "growth inhibition": "46.5% (inactive)"}, {"molecule": "Fc1ccc(NC(=S)SCc2ccc(Cl)c(Cl)c2)c(F)c1", "growth inhibition": "97.3% (active)"}, {"molecule": "COC(=O)/C=C(\\NC1CC(OC2C[C@](O)(C(C)=O)Cc3c(O)c4c(c(O)c32)C(=O)c2c(OC)cccc2C4=O)OC(C)C1O)C(=O)OC", "note": "(stereo not given in full)", "growth inhibition": "97.7% (active)"}, {"molecule": "O=C1CSC(=S)N1c1ccc(F)cc1F", "growth inhibition": "22.6% (inactive)"}, {"molecule": "CS(=O)(=O)OCCN(CCOS(C)(=O)=O)c1ccc(C=Nc2ccc3ccccc3c2)c(Cl)c1", "growth inhibition": "23.1% (inactive)"}, {"molecule": "CN(C)C(=O)Nc1ccc(Cc2ccc(NC(=O)N(C)C)cc2)cc1", "growth inhibition": "-13.2% (inactive)"}, {"molecule": "O=c1c(Cl)c(Cl)c(=O)c2sc3cc(Cl)ccc3[nH]c1=2", "growth inhibition": "95% (active)"}, {"molecule": "O=S(=O)(O)C(O)c1ccc2ccc3cccc4ccc1c2c34", "note": "(stereo not given)", "growth inhibition": "95.3% (active)"}, {"molecule": "N#Cc1cc([N+](=O)[O-])ccc1NC(=O)/C(=N/N)C(C(=O)c1ccc(Cl)c(Cl)c1)C1OC(=O)c2ccccc21", "note": "(stereo not given)", "growth inhibition": "92.2% (active)"}, {"molecule": "O=C(Nc1ccc(Cl)c(Cl)c1Cl)Oc1c(Cl)c(Cl)c(Cl)c(Cl)c1Cl", "growth inhibition": "99.6% (active)"}, {"molecule": "O=[N+]([O-])c1cc(Cl)cc2c1nc(NCCO)c1ccccc12", "growth inhibition": "45.2% (inactive)"}, {"molecule": "CCNc1nc(C(F)(F)F)nc2nc[nH]c12", "growth inhibition": "-5.75% (inactive)"}, {"molecule": "CC1CCN(CCOC(=O)C(c2ccccc2)C2C=CCCC2)C1", "note": "(stereo not given)", "growth inhibition": "16.9% (inactive)"}, {"molecule": "CCOC(=O)c1c(N)sc2c1CCCCC2", "growth inhibition": "45.4% (inactive)"}, {"molecule": "CC(C(O)Cc1ccccc1)N(C)N=Nc1ccc([N+](=O)[O-])cc1", "note": "(stereo not given)", "growth inhibition": "61.6% (inactive)"}, {"molecule": "O=[N+]([O-])c1ccc(/C=c2\\sc3scc(-c4ccc([N+](=O)[O-])cc4)[n+]3\\c2=C/c2ccc([N+](=O)[O-])cc2)cc1", "growth inhibition": "75.5% (active)"}, {"molecule": "Oc1cc(C(c2ccccc2)c2ccccc2)c2ccccc2c1O", "growth inhibition": "98.5% (active)"}, {"molecule": "CC1=CC2OC3CC4OC(=O)/C=C/C=C/C(C(C)O)OCC(=O)C(C)CC(=O)OCC2(CC1)C4(C)C31CO1", "note": "(stereo not given)", "growth inhibition": "94% (active)"}, {"molecule": "CC(NNC(=S)N1CCCCCC1)c1cc2ccccc2cn1", "note": "(stereo not given)", "growth inhibition": "78.7% (active)"}, {"molecule": "CC(C)C1=CC23CCC4C(C)(C(=O)O)CCCC4(C)C2CC1C1C(=O)C=CC(=O)C13", "note": "(stereo not given)", "growth inhibition": "96.3% (active)"}]}]}
